High-throughput results deposited in PubChem BioAssay by several laboratories.
p47phox inh: p47phox (human) inhibition; AID 1274; p47phox/p22phox peptide binding, fluorescence polarization, 2 h; P14598; actives 0.53% (n = 220,000); inhibition, % at 24.7 µM;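 active = inhibition above about 30%, limit read from the data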;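 also: 0% = p47phox with labelled peptide and 100% = labelled peptide alone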
Target sequence (P14598 whole entry, looked up): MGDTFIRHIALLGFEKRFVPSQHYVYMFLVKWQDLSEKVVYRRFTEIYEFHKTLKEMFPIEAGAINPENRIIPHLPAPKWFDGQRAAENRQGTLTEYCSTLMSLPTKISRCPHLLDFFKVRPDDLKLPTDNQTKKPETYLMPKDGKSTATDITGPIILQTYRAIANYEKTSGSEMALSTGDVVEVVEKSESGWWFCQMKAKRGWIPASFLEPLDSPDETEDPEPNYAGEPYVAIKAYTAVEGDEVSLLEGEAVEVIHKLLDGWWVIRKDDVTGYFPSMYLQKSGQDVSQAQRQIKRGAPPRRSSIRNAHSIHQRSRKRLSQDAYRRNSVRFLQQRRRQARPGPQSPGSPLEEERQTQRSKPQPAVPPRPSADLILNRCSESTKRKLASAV
ZTA counter: ZTA (EBV) inhibition in EBNA-1 counter-screen. actives 0.15% (n = 320,000). P03206. AID 2234. inhibition, % at 11 µM. ZTA-DNA binding, fluorescence polarization; in the data active = inhibition above about 33%
EBNA-1 inh: blocks EBNA-1 binding to DNA | actives 0.34% (n = 300,000) | EBNA-1 DNA binding, fluorescence polarization | inhibition, % at 14.8 µM; in the data active = inhibition above about 28%
aDG glyco act: alpha-DG glycosylation activation; actives 0.22% (n = 360,000); Pro5-aDG cells, alpha-DG glycosylation AlphaScreen (IIH6); 0% Pro5, 100% B10-LARGE cell signal; activation, % at 10 µM;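 active = activation of at least 8% versus controls, or a plate z-score of at least 8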;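 also: Pro5 are CHO cells carrying HIG-tagged alpha-DG that lacks glycosylation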
Rev-erbA mod: Rev-erb alpha (human) modulation; actives 0.79% (n = 370,000); activity, % at 10 µM; Rev-erbα–FITC-DNA binding, fluorescence polarization, 90 min;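 active = activity above about 14%, limit read from the data; passing the limit was not always enough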;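 also: 0% = DMSO wells with 35 nM protein and 100% = DMSO wells with 750 nM protein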
PG9 Ab binder: PG9 antibody binding by small molecule; TR-FRET gp120-PG9 antibody binding; inhibition, % at 6.7 µM; actives 0.43% (n = 360,000); in the data active = inhibition above about 8.5%
Active calls of the source: *. This is a sample that favours compounds with a hit; in the whole collection about 1.9% have one here.

COC(=O)c1c(NC(=O)CN2C(=O)NC3(CCC(C(C)(C)C)CC3)C2=O)sc2c1CCCCC2 (stereo not given) was read as p47phox inh -15.8, ZTA counter -9.4, EBNA-1 inh -3.0, aDG glyco act -0.5, Rev-erbA mod 13.2 and PG9 Ab binder 0.4.
Screening C/C(=N\NC(=O)c1ccc(NS(=O)(=O)c2cccs2)cc1)c1cccs1 returned p47phox inh -9.9, ZTA counter 5.1, EBNA-1 inh -10.7, aDG glyco act 0.1, Rev-erbA mod -6.1 and PG9 Ab binder -1.9.
For COc1cc(-n2c(C)nc3cc(C(=O)N4CC(C)CC(C)C4)ccc32)cc(OC)c1OC (stereo not given) the results were Rev-erbA mod -0.9.
For Fc1ccc(-c2nc3ccc(Br)cn3c2Cc2cccc(F)c2)cc1 the results were aDG glyco act 0.0, Rev-erbA mod -3.0 and PG9 Ab binder -1.4.
For COCCCNC(=O)c1ccc2c(c1)NC(=O)C(C)(C)O2 the results were Rev-erbA mod -3.6.
`CC(C)(C)c1ccc(CN2N=Nc3ccccc3S2(=O)=O)cc1` gave p47phox inh 33.5*, ZTA counter 1.4, EBNA-1 inh 0.3, aDG glyco act -0.6, Rev-erbA mod -0.6 and PG9 Ab binder -1.7.
For CCOc1cc(/C=C2\C(=O)N(CCc3ccc(OC)c(OC)c3)C(C)=C2C(=O)OC)ccc1O the results were p47phox inh 53.2*, ZTA counter -8.8, EBNA-1 inh -8.7, aDG glyco act 0.0, Rev-erbA mod 2.2 and PG9 Ab binder -3.0.
Screening CCOC(=O)N1CCN(C(=O)c2ccccc2CCc2ccccc2)CC1 returned p47phox inh 86.8*, ZTA counter -3.2, EBNA-1 inh -1.9, aDG glyco act -0.2, Rev-erbA mod -0.2 and PG9 Ab binder -1.5.
Screening C#CCn1c(=NC(=O)c2sc3ccccc3c2Cl)sc2cc(S(N)(=O)=O)ccc21 returned p47phox inh -46.4, ZTA counter 4.3, EBNA-1 inh 35.1*, aDG glyco act -0.4, Rev-erbA mod -6.1 and PG9 Ab binder 7.1.
Screening Oc1c(N=Nc2ccccn2)ccc2ccccc12 returned p47phox inh 62.4*, ZTA counter 7.0, EBNA-1 inh 8.5, aDG glyco act -1.3, Rev-erbA mod -12.0 and PG9 Ab binder -7.1.
`CC1=C2NC(N)=[N+](Cc3ccc4c(c3)OCO4)CC2NOC1` (stereo not given) gave Rev-erbA mod 0.9.
CCC[C@H]1[C@@H](OC(=O)N2CCN(c3ccccc3)CC2)CC[C@@]23CCCN2C(=O)CCC[C@@H]13 was read as Rev-erbA mod 3.7.
`COC(=O)C[C@H]1CC[C@H]2[C@H](COc3ccc(NC(=O)C4CCOCC4)cc3C(=O)N2C)O1` gave Rev-erbA mod -3.6.
For Cc1nc2ccccc2n1CCC(=O)O the results were p47phox inh -1.8, ZTA counter 1.1, EBNA-1 inh -0.5, aDG glyco act -0.2, Rev-erbA mod -0.2 and PG9 Ab binder 0.5.
For Cc1ccc2c(c1)-c1c(cnn1CC(=O)NCCc1cccc(F)c1)CO2 the results were Rev-erbA mod -3.1.
O=C(CSc1nc2ccccc2[nH]1)NN=Cc1c(F)cccc1Cl was read as Rev-erbA mod -0.3.
For COc1ccc(-c2cc3ccccc3oc2=O)cc1 the results were ZTA counter -4.2, EBNA-1 inh -3.1, aDG glyco act 0.3, Rev-erbA mod -2.8 and PG9 Ab binder 0.3.
For Cc1c(C(=O)NC2=NCCS2)oc2ccccc12 the results were p47phox inh 3.1, ZTA counter -3.9, EBNA-1 inh -1.6, aDG glyco act -0.1, Rev-erbA mod 1.4 and PG9 Ab binder 1.5.
N#Cc1cccc(NC(=O)CSc2ccc3c4c(cccc24)C(=O)c2ccccc2-3)c1 was read as p47phox inh 40.2*, ZTA counter -4.5, EBNA-1 inh -4.2, aDG glyco act -0.4, Rev-erbA mod -25.6 and PG9 Ab binder 2.9.
`Cc1ccccc1CCN(C(=O)Cn1nnc2ccccc21)C(C(=O)NCC1CCCO1)c1nc2ccccc2n1C` (stereo not given) gave p47phox inh 45.1*, ZTA counter -10.4, EBNA-1 inh 2.9, aDG glyco act 0.0, Rev-erbA mod -7.6 and PG9 Ab binder -0.6.
Screening COc1ccc(/C=C2\SC(=O)N(CC(=O)NNC(=O)c3ccccc3O)C2=O)cc1OC returned p47phox inh 34.4*, ZTA counter -12.3, EBNA-1 inh 1.4, aDG glyco act -0.1, Rev-erbA mod -0.8 and PG9 Ab binder -4.5.
`COc1ccc(-c2nnc(CSc3nc4ccccc4c(=O)n3CC(C)C)o2)cc1OC` gave p47phox inh 36.8*, ZTA counter 9.2, EBNA-1 inh 0.8, aDG glyco act 0.5, Rev-erbA mod 1.1 and PG9 Ab binder -0.9.
For COc1ccc(N2C(=O)C3CCCN3C2c2cc(OC)c(OC)c(OC)c2)cc1 (stereo not given) the results were p47phox inh 35.0*, ZTA counter -6.7, EBNA-1 inh -11.9, aDG glyco act -0.1, Rev-erbA mod -3.5 and PG9 Ab binder 0.8.
Cc1ccc(-c2nc(SCC(N)=O)c(C#N)c3c2CCCC3)cc1 was read as p47phox inh -5.0, ZTA counter 0.8, EBNA-1 inh 8.2, aDG glyco act -0.2, Rev-erbA mod 2.7 and PG9 Ab binder 2.4.
For CCOc1cc(/C=N/N=C(N)N)ccc1OCc1ccc(Cl)cc1 the results were p47phox inh 76.6*, ZTA counter 9.4, EBNA-1 inh -4.4, aDG glyco act -0.9, Rev-erbA mod 2.2 and PG9 Ab binder 0.3.
COC(=O)c1sc2nc(C)cc(C)c2c1N was read as p47phox inh 5.8, ZTA counter -0.8, EBNA-1 inh 1.7, aDG glyco act -0.2, Rev-erbA mod 11.0 and PG9 Ab binder 1.9.
`COc1cc(/C=N/N=C(N)N)ccc1OCc1ccc(Cl)cc1` gave p47phox inh 3.8, ZTA counter -3.1, EBNA-1 inh -11.7, aDG glyco act -1.0, Rev-erbA mod 3.7 and PG9 Ab binder -1.4.
`CCOc1cc(C(=O)OCC(=O)Nc2cc(C)on2)ccc1OCC(C)C` gave p47phox inh -3.0, ZTA counter 2.1, EBNA-1 inh 4.1, aDG glyco act 0.0, Rev-erbA mod -2.0 and PG9 Ab binder -0.1.
`CCN1CCN(CCCNc2ncnc3nc[nH]c23)CC1` gave p47phox inh -17.2, ZTA counter 11.1, EBNA-1 inh 11.9, aDG glyco act 0.1, Rev-erbA mod 6.4 and PG9 Ab binder 13.7*.
For C=CCn1cc(/C=N/NC(=O)COc2cccc3cccnc23)c2ccccc21 the results were p47phox inh 47.4*, ZTA counter 0.7, EBNA-1 inh 4.4, aDG glyco act -0.1, Rev-erbA mod -3.9 and PG9 Ab binder -2.0.
O=C(Nc1ccc2nc(-c3ccco3)c(-c3ccco3)nc2c1)N1CCCCCC1 was read as p47phox inh -29.4, ZTA counter 40.9* and EBNA-1 inh 24.2.
